Assay outcomes deposited in PubChem by Sanford-Burnham Center for Chemical Genomics.
Only some compounds are listed: those with a hit (about 3% of all), similar ones and a draw of the others.
PPC-1+TRAIL kill: kills PPC-1 cancer cells in the presence of TRAIL; cell killing (% activity), % at 4 µM or 5 µM; 220,000 compounds, 0.41% hits; AID 1443; PPC-1 cells + TRAIL, ATPLite viability luminescence;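 active = cell killing above 50% in the first pass at 4 µM, then a duplicate retest at 5 µM averaging 50% or more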
SENP7 inh: inhibitors of human SENP7 protease. recombinant SENP7, Z-RLRGG-aminoluciferin luminescence, 40 min. inhibition, % at 5 µM. 330,000 compounds, 1.5% hits. AID 434973;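 active = inhibition above about 50% at the single test dose, limit read from the data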
Target sequence (Q9BQF6 706-1050 limits assumed): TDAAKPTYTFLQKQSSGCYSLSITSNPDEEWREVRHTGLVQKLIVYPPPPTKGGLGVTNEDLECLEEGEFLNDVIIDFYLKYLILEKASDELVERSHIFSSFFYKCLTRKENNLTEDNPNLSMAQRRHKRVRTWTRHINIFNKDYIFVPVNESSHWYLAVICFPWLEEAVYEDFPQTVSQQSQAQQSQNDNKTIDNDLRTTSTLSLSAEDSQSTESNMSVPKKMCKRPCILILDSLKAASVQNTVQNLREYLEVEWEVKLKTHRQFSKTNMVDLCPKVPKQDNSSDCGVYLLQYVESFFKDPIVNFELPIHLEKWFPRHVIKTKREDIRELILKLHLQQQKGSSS
SENP8 block-1: blocks human SENP8 cleavage of Nedd8 substrate; recombinant SENP8, Nedd8 substrate fluorescence; Q96LD8; 360,000 compounds, 0.64% hits; inhibition, % at 20 µM; AID 602440; in the data active = inhibition mostly above about 40%, no sharp cut-off; inactive = mostly below about 27%
Target sequence (Q96LD8 whole entry, looked up): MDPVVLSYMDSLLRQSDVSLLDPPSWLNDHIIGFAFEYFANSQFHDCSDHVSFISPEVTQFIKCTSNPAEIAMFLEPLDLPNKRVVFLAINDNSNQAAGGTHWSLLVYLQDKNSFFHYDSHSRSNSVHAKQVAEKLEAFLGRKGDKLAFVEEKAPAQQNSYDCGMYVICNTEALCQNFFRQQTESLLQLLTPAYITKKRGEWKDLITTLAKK
SENP6 block: blocks the human protease SENP6; inhibition, % at 10 µM; Recombinant SENP6 catalytic domain, aminoluciferin luminescence; 330,000 compounds, 1.8% hits; Q9GZR1;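 active = inhibition above about 50% at the single tested dose, limit read from the data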
TRAIL sens C8: caspase-8 TRAIL sensitization; 360,000 compounds, 1% hits; AID 624354; inhibition (viability loss, TRAIL sensitization), % at 10 µM; NB7+C8 cells + TRAIL, ATPlite viability luminescence;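 active = compounds causing at least 50% loss of cell viability in the single-dose screen, relative to plate controls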
SENP8 block-2: blocks the human protease SENP8 | purified SENP8, Z-RLRGG-aminoluciferin cleavage, luminescence | 330,000 compounds, 1.2% hits | inhibition, % at 10 µM | Q96LD8 | AID 2540; in the data active = inhibition above about 50%
SENP8 conf: confirmation of human SENP8 protease inhibitors; 6,200 compounds, 40% hits; Recombinant SENP8, Z-RLRGG-aminoluciferin luminescence, 60 min; shares compounds with SENP7 inh; AID 488912; inhibition, % at 12.5 µM;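 active = mean inhibition across replicates above about 50%, limit read from the data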
SENP6 confirm: human SENP6 inhibition, confirmed | inhibition, % at 12.5 µM | 6,200 compounds, 58% hits | AID 488915 | shares compounds with SENP7 inh | recombinant SENP6, Z-RLRGG-aminoluciferin luminescence
SENP7 confirm: confirmation of human SENP7 protease inhibitors; shares compounds with SENP7 inh; recombinant SENP7, Z-RLRGG-aminoluciferin luminescence, 40 min; inhibition, % at 12.5 µM; 6,200 compounds, 69% hits; AID 488917
Casp3 SENP sel: selectivity test for SENP inhibitors: human caspase-3 inhibition. shares compounds with SENP7 inh. AID 488918. inhibition, % at 12.5 µM. purified caspase-3, Z-DEVD-aminoluciferin luminescence, 60 min. 6,200 compounds, 60% hits;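 active = mean inhibition above about 50%, limit read from the data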
Luc interf: luminescence interference (SENP counter-screen) | inhibition, % at 12.5 µM | shares compounds with SENP7 inh | AID 488919 | Pre-incubated SENP8/Z-RLRGG-aminoluciferin, luciferase luminescence interference | 6,200 compounds, 39% hits;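 active = mean inhibition above about 50% when retested at one dose, limit read from the data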
Large screens that a line does not name were inactive (follow-up assays come after a bar, where shown).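 Rule for the calls, unless noted: active = mean inhibition above about 50% in the one-dose retest (limit read from the data); inactive = the rest.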

CCN(Cc1ccccc1)C(=O)CCS(=O)(=O)c1ccc2c(c1)CCN2C(C)=O	none (no result: PPC-1+TRAIL kill)
O=C(NC(=S)Nc1nc2ccccc2s1)c1cccs1	SENP6 block 76, TRAIL sens C8 84 | SENP8 conf inactive | SENP6 confirm inactive | SENP7 confirm inactive | Casp3 SENP sel inactive | Luc interf inactive
O=C(O)C1CCN(c2c([N+](=O)[O-])cc(C(F)(F)F)cc2[N+](=O)[O-])CC1	none
CCOC(=O)N1CCN(C(=O)COC(=O)C2CCN(S(=O)(=O)c3c(Cl)cccc3Cl)CC2)CC1	none (no result: PPC-1+TRAIL kill)
Clc1ccc(OCc2nc(-c3ccccn3)no2)c(Br)c1	SENP7 inh 90.2, SENP6 block 95.4, TRAIL sens C8 51.9, SENP8 block-2 90.8 | SENP8 conf 82.3 | SENP6 confirm 94.7 | SENP7 confirm 99.3 | Casp3 SENP sel 85.8 | Luc interf 74.9
O=C(Nc1nc2c(F)cccc2s1)c1ccc([N+](=O)[O-])o1	SENP6 block 70.6 (no result: PPC-1+TRAIL kill) | SENP8 conf inactive | SENP6 confirm inactive | SENP7 confirm inactive | Casp3 SENP sel inactive | Luc interf inactive
O=C(COC(=O)c1cccc(NC(=O)c2ccco2)c1)c1ccc(Br)cc1	SENP7 inh 72, SENP6 block 70 | SENP8 conf inactive | SENP6 confirm 61 | SENP7 confirm 78 | Casp3 SENP sel inactive | Luc interf inactive
O=C(Nc1ccc(CSc2ccccc2)cc1)c1ccccc1	SENP7 inh 59 | SENP8 conf inactive | SENP6 confirm inactive | SENP7 confirm inactive | Casp3 SENP sel inactive | Luc interf inactive
O=C(NCc1ccccc1)C(c1ccccn1)N(C(=O)c1csnn1)c1ccccc1F (configuration not stated)	none (no result: PPC-1+TRAIL kill)
COc1cccc(C(=O)Nc2cccc(OCC(=O)O)c2)c1	SENP7 inh 57.8 | SENP8 conf 53.1 | SENP6 confirm inactive | SENP7 confirm 80.6 | Casp3 SENP sel 84.5 | Luc interf 55.8
O=C(Nc1ccc(F)cc1F)c1noc2c1CCC2	SENP7 inh 53.0 | SENP8 conf inactive | SENP6 confirm inactive | SENP7 confirm 76.7 | Casp3 SENP sel 69.1 | Luc interf inactive
O=C(OCc1ccccc1Cl)c1cccnc1Cl	SENP6 block 63 | SENP8 conf inactive | SENP6 confirm inactive | SENP7 confirm 72 | Casp3 SENP sel inactive | Luc interf inactive
CNC(=O)c1c(NC(=O)c2cccc(N3C(=O)CCC3=O)c2)sc2c1CCCC2	none
COCC(C)NC(=O)c1cc2cccc([N+](=O)[O-])c2[nH]1 (configuration not stated)	none
N=c1oc2cc(O)ccc2cc1C(=O)Nc1ccc(Br)cc1	SENP6 block 86.3, SENP8 block-2 77.1 (no result: PPC-1+TRAIL kill) | SENP8 conf inactive | SENP6 confirm inactive | SENP7 confirm inactive | Casp3 SENP sel inactive | Luc interf inactive
CC1/C(=N/O)CC(c2ccccc2)NC1c1ccccc1 (configuration not stated)	SENP7 inh 89 | SENP8 conf inactive | SENP6 confirm inactive | SENP7 confirm inactive | Casp3 SENP sel inactive | Luc interf inactive
C/C(=N\NC(=O)c1ccc(COc2ccccc2)cc1)c1ccncc1	none
COCCn1c(C)cc(C(=O)COC(=O)c2ccc(Br)o2)c1C	SENP6 block 50.9 | SENP8 conf inactive | SENP6 confirm inactive | SENP7 confirm 79.9 | Casp3 SENP sel 73.0 | Luc interf 63.7
NC(=O)c1ccc(-c2ncc(-c3ccccc3)o2)cc1	SENP7 inh 52.1 | SENP8 conf inactive | SENP6 confirm 52.0 | SENP7 confirm 59.4 | Casp3 SENP sel inactive | Luc interf inactive
COc1ccc(C(=O)N/C(=C\c2cn(S(=O)(=O)N(C)C)c3ccccc23)C(=O)N2CCCC2)cc1	none (no result: PPC-1+TRAIL kill, SENP7 inh, SENP6 block, SENP8 block-2)
Cc1ccccc1C(=O)c1c[nH]c(C(=O)NCCc2ccccn2)c1	none
N/C(=N\OC(=O)Nc1ccc(Cl)cc1)c1ncc(C(F)(F)F)cc1Cl	none
O=C(c1cc(-c2ccc3c(c2)OCO3)on1)N1CCOCC1	SENP7 inh 57, SENP6 block 67 | SENP8 conf 58 | SENP6 confirm 52 | SENP7 confirm 84 | Casp3 SENP sel 82 | Luc interf 54
N#C/C(=C(/O)c1cc2ccccc2o1)c1nc2ccccc2s1	SENP7 inh 70.2, SENP8 block-2 95.5 | SENP8 conf inactive | SENP6 confirm inactive | SENP7 confirm inactive | Casp3 SENP sel inactive | Luc interf 60.6
Cc1ncsc1C(=O)Nc1nc2c(s1)CCCC2	SENP7 inh 98.9, SENP6 block 96.0, SENP8 block-2 91.8 | SENP8 conf 52.5 | SENP6 confirm 98.2 | SENP7 confirm 103.1 | Casp3 SENP sel 97.6 | Luc interf 53.2
CC(C#N)(NC(=O)CN1CCN(S(=O)(=O)c2ccccc2Cl)CC1)C1CC1 (configuration not stated)	none (no result: PPC-1+TRAIL kill)
CC(=O)c1ccc(NC(=O)c2noc3c2CCCCC3)cc1	none
COc1ccc2c(c1)oc(=O)c1ccccc12	none
Cc1ccnc(NC(=O)c2cccs2)c1	SENP7 inh 57, SENP6 block 54 | SENP8 conf 51 | SENP6 confirm 51 | SENP7 confirm 84 | Casp3 SENP sel 86 | Luc interf 62
CC(C)c1ccc(CN2CCC2(C)C(=O)Nc2cnc3ccccc3c2)cc1 (configuration not stated)	none (no result: PPC-1+TRAIL kill, SENP7 inh, SENP6 block, SENP8 block-2)
O=S(=O)(O)c1cccc(N=Nc2c(O)ccc3ccccc23)c1	SENP7 inh 92, SENP6 block 99, SENP8 block-2 94 | SENP8 conf 98 | SENP6 confirm 99 | SENP7 confirm 102 | Casp3 SENP sel 97 | Luc interf 96
COc1cc(C(=O)Nc2ccc3ccccc3c2)cc(OC)c1OC	none (no result: PPC-1+TRAIL kill, SENP8 block-1, TRAIL sens C8)
CN[C@H]1C[C@H]2c3cc(N4CCN(C)CC4)ccc3CCN2C(=O)[C@H]1[C@H](C)O	none (no result: PPC-1+TRAIL kill, SENP7 inh, SENP6 block, SENP8 block-2)
CCCCCCN1C[C@H](O)[C@@H](n2cc(-c3ccc(F)cc3)nn2)C[C@@H]1c1ccc(C)cc1	none (no result: PPC-1+TRAIL kill, SENP7 inh, SENP6 block, SENP8 block-2)
N#CC1=C(N)Oc2c(ccc3ccccc23)C1c1ccsc1 (configuration not stated)	SENP6 block 62 | SENP8 conf inactive | SENP6 confirm inactive | SENP7 confirm inactive | Casp3 SENP sel inactive | Luc interf inactive
